The text below walks through data of PubChem BioAssay.

Assay [1] is described as follows: inhibitors of TNFa-induced NFkB p65 translocation, primary screen, imaging, HUVEC, MLSMR starter and 10KST1 sets (AID 438).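 For inhibition: signal is the nuclear over cytoplasmic p65 intensity ratio per well.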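 Note: compound added about 3h40 before a 20 min TNFalpha stimulation.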 To be noted: HUVEC TNFa-induced p65 nuclear translocation; cell count: measured here: nuclei count (cytotoxicity indicator), at 2.08 µM; inhibition: at 2 µM, stronger effect = higher value, 0% TNFa-plus-vehicle, 100% no-TNFa wells.
Assay [2] can be described thus: reduction of polyQ htt aggregates in cells – imaging, exon1htt(103Q)mCFP cells, high-content imaging, primary screen (AID 483;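 active = visual image review flags a hit and inhibition of aggregation exceeds 20%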;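 note: compound exposure lasted 3 days before fixation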;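 for nuclei count: percent of the per-plate median nuclei count of sample wells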). To be noted: exon1htt(103Q)mCFP cell line, aggregate imaging, at 2 µM; inhibition of aggregation: stronger effect = higher value; nuclei count: measured here: cell count, toxicity.
Assay [3] can be described thus: endothelial E-selectin expression blockers – imaging, HUVEC, immunofluorescence, MLSMR starter and 10KST1 sets, primary screen (AID 487;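 active = visually confirmed hit in the image check and inhibition above 20%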;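 for inhibition: signal is fraction of cell area covered by stained E-selectin grains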;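 for nuclei count: 100% = median nuclei count of all wells on the same plate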). As to conditions: HUVEC TNFalpha-induced E-selectin immunofluorescence imaging, at 2 µM; inhibition: stronger effect = higher value; nuclei count: measured here: cell number, toxicity.
For assay [4], the target named is Voltage-gated potassium channel subunit beta-2 (Rattus norvegicus) (UniProt P62483). Nature of the assay: inhibitors of rat Kvbeta2 reductase activity – biochemical, NADPH fluorescence, primary screen (AID 622;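 active = fluorescence slope higher than the sample average by over 3 SD, cut at about -0.22 in these data, passing the limit was not always enough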;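 note: slope of raw intensity against log time taken from 70 to 1610 s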). As to conditions: recombinant KvBeta, 4-cyanobenzaldehyde reduction, at 10 µM, stronger effect = higher value.
Sequence of Voltage-gated potassium channel subunit beta-2 (Rattus norvegicus) (P62483 whole entry, looked up): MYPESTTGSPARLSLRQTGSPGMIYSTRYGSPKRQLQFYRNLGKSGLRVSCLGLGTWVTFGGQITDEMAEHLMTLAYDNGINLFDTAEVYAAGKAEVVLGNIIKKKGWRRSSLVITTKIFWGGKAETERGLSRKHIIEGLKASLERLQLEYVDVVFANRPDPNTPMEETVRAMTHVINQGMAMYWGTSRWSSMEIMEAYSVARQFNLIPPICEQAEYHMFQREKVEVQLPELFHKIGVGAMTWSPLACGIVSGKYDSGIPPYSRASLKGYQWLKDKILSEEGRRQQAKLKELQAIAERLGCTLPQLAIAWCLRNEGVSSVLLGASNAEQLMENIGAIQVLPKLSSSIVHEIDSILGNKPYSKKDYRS
The target is the same in assay [5]. Kind of assay: enhancers of rat Kvbeta2 NADPH turnover – biochemical, NADPH fluorescence, primary screen (AID 623;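 active = NADPH fluorescence slope more negative than the mean of all samples by about 3 SD, 99.7% confidence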;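 note: fluorescence intensity change per second fitted from 20 to 320 s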). As to conditions: Recombinant KvBeta, NADPH fluorescence decrease slope, 10 min; at 10 µM; stronger effect = lower value.
In assay [6] the target is Alpha-2C adrenergic receptor (Homo sapiens) (UniProt P18825). Nature of the assay: compounds altering alpha2C-coupled GIRK flux – cell-based, HEK293 alpha2C/GIRK1/2, thallium flux, primary screen (AID 624;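 active = fluorescence slope after compound addition differing from the mean of all screened samples at 99.7% confidence, in either direction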;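 note: slope of fluorescence ratio to pre-addition baseline per second over 15 to 24 s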). As to conditions: thallium flux BTC fluorescence, at 10 µM, actives lie on both sides.
Sequence of Alpha-2C adrenergic receptor (Homo sapiens) (P18825 whole entry, looked up): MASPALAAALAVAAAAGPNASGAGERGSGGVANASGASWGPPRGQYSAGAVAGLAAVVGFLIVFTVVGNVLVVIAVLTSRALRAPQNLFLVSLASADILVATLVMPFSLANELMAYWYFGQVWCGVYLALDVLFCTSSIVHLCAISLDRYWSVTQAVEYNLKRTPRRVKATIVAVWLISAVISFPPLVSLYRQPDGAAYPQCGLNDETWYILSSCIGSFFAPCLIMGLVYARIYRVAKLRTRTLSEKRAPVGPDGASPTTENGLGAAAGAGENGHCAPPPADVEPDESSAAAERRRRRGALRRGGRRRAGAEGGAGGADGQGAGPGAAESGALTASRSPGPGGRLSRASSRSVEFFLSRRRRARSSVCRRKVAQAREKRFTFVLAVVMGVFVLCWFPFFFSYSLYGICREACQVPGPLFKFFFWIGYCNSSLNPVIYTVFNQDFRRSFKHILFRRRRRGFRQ
The nature of assay [7]: blockers of RIG-like receptor reporter activation – cell-based, Sendai virus stimulus, luciferase, 10K MLSCN set, TLR/RLR signaling modifier project, primary screen (AID 602276;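 active = inhibition at or above 50% at 10 µM; inactive = inhibition below 50%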;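 note: firefly luciferase from ISG56 promoter only with Renilla not read in this screen; 0% = Sendai virus plus DMSO and 100% = medium plus DMSO without virus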). To be noted: HEK293 RL24 IRF3 luciferase reporter, at 10 µM, stronger effect = higher value.
Assay [8] in a line: TLR3 IRF3 reporter activation blockers – cell-based, poly I:C stimulus, luciferase, 10K MLSCN set, primary screen (AID 602277;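 active = inhibition of the reporter signal at or above 50%; inactive = inhibition below 50%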). To be noted: HEK293-TLR3 RL24 IRF3 luciferase reporter, at 10 µM, stronger effect = higher value.

For orientation: inhibition means the relative decrease from the control value, in per cent.

SMILES strings stand for the structures. Active and inactive are the calls of the source.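 Rule for the calls, unless noted: active = inhibition above 20% together with a positive visual image hit; inconclusive = visual image hit but inhibition not above 20%; inactive = no visual image hit.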

As to `O=C(CC(Cc1ccccc1)C(=O)O)NCCc1ccc2c(c1)OCO2` (centres undefined), the cell count in assay [1] was 775. In addition, the inhibition in assay [1] is -6.3% (inactive); in assay [3] it was -161% (inactive); in assay [7], -2.67% (inactive); in assay [8], 23.4% (inactive). In addition, the inhibition of aggregation in assay [2] was -0.6% (inactive). Besides, the results for the nuclei count in assay [2] and in assay [3] were 107% and 145%, respectively. The fluorescence slope in assay [4] was -0.424 (inactive). For the same compound, in assay [5], the NADPH fluorescence slope is -3.2e-05 (inactive). Moreover, the slope in assay [6] was 0.00395 (inactive).
`Cc1ccc(-c2nc(N)n(C(=O)c3cccnc3)n2)cc1`: the cell count in assay [1] came to 359. Further, the inhibition was 5.5% (inactive) in assay [1], -110% (inactive) in assay [3], 0.795% (inactive) in assay [7] and 22.5% (inactive) in assay [8]. Also, in assay [2], the inhibition of aggregation was -19.9% (inactive). Also, the nuclei count in assay [2] amounted to 113%; in assay [3], 109%. In addition, the fluorescence slope in assay [4] was -0.339 (inactive). In addition, in assay [5], the NADPH fluorescence slope is -5.3e-06 (inactive). Besides, the slope in assay [6] was 0.00801 (inactive).
Regarding `CN1CCN(c2nc3c(c(=O)[nH]c(=O)n3C)n2CCOc2ccccc2)CC1`, the cell count in assay [1] turned out to be 311. Also, the inhibition is 6.2% (inactive) in assay [1], -45.8% (inactive) in assay [3], 3.18% (inactive) in assay [7] and 27.3% (inactive) in assay [8]. Besides, in assay [2], the inhibition of aggregation is 0.9% (inactive). Besides, the nuclei count in assay [2] came to 108%; in assay [3], 116%. Moreover, the fluorescence slope in assay [4] is -0.489 (inactive). In assay [5], the NADPH fluorescence slope is -4.3e-05 (inactive). The slope in assay [6] is 0.00596 (inactive).
As to `O=C(Nc1ccc2c(c1)OCCO2)c1cnc2n(c1=O)CCS2`, the cell count in assay [1] worked out at 550. Also, the inhibition was -2.3% (inactive) in assay [1], -8.2% (inactive) in assay [3], -79.9% (inactive) in assay [7] and -177% (inactive) in assay [8]. The inhibition of aggregation in assay [2] was 9.3% (inactive). Further, the figures for the nuclei count in assay [2] and in assay [3] were 78.2% and 98.4%, respectively. In assay [4], the fluorescence slope is -0.57 (inactive). For the same compound, the NADPH fluorescence slope in assay [5] was -5.8e-06 (inactive). Moreover, in assay [6], the slope was 0.00627 (inactive).
Take `CCOCCCNC(=O)c1cc2sc(Cl)cc2n1CC`: in assay [1], the cell count was 449. Further, the inhibition is 17.9% (inactive) in assay [1], -80.9% (inactive) in assay [3], 34.7% (inactive) in assay [7] and 19.5% (inactive) in assay [8]. Further, the inhibition of aggregation in assay [2] is -1.1% (inactive). The nuclei count in assay [2] turned out to be 89.7%; in assay [3], 100%. Besides, the fluorescence slope in assay [4] was -0.531 (inactive). The NADPH fluorescence slope in assay [5] is -9.5e-05 (inactive). The slope in assay [6] was 0.00603 (inactive).
`COc1ccc(-c2noc(COc3ccc(Cl)c(C)c3)n2)cc1`: the cell count in assay [1] was 553. Moreover, the inhibition was 11.9% (inactive) in assay [1], -14% (inactive) in assay [3], 7.55% (inactive) in assay [7] and 20.3% (inactive) in assay [8]. For the same compound, the inhibition of aggregation in assay [2] is -13.5% (inactive). The figures for the nuclei count in assay [2] and in assay [3] were 103% and 94.1%, respectively. Besides, the fluorescence slope in assay [4] is -0.527 (inactive). In assay [5], the NADPH fluorescence slope was -4.1e-05 (inactive). For the same compound, the slope in assay [6] was 0.00784 (inactive).
For `Cc1c(C(=O)NCc2ccoc2)oc2ccc3c(c12)C(=O)CC(C)(C)O3`, the cell count in assay [1] amounted to 214. In addition, the inhibition in assay [1] was 7.4% (inactive); in assay [3] it was 7.9% (inactive); in assay [7] it was -46% (inactive); in assay [8] it was -231% (inactive). In addition, the inhibition of aggregation in assay [2] was -2.1% (inactive). Further, the nuclei count in assay [2] was found to be 78.2%; in assay [3], 103%. For the same compound, in assay [4], the fluorescence slope was -0.531 (inactive). For the same compound, the NADPH fluorescence slope in assay [5] is 1.8e-05 (inactive). Moreover, in assay [6], the slope was 0.00522 (inactive).
Consider `O=C(Nc1ccc2c(c1)C(=O)N(C1CCCCC1)C2=O)C1CCCO1` (centres undefined), for which the cell count in assay [1] was 269. The inhibition is -11.7% (inactive) in assay [1], 47.7% (inactive) in assay [3], -7.34% (inactive) in assay [7] and -20.5% (inactive) in assay [8]. Besides, the inhibition of aggregation in assay [2] is 9% (inactive). In addition, the nuclei count turned out to be 71.5% in assay [2] and 43.2% in assay [3]. In addition, in assay [4], the fluorescence slope is -0.0454 (active). In assay [5], the NADPH fluorescence slope was 6.1e-06 (inactive). Besides, the slope in assay [6] was 0.00452 (inactive).
As to `CCc1ccc(C2CC(c3cccc(OC)c3)n3nc(N)nc3N2)cc1` (centres undefined), the cell count in assay [1] is 528. The inhibition in assay [1] is 7.5% (inactive); in assay [3], -40.1% (inactive); in assay [7], 11.5% (inactive); in assay [8] it was 25.7% (inactive). Besides, in assay [2], the inhibition of aggregation was 3.7% (inactive). In addition, the nuclei count in assay [2] came to 111%; in assay [3], 104%. Moreover, in assay [4], the fluorescence slope is -0.599 (inactive). Moreover, the NADPH fluorescence slope in assay [5] is -4e-05 (inactive). In assay [6], the slope is 0.00641 (inactive).
With `O=C(NCCCN1CCCC1=O)C1CCN(S(=O)(=O)N2CCOCC2)CC1`, the cell count in assay [1] turned out to be 195. Moreover, the inhibition in assay [1] is 25.3% (active); in assay [3], 27.7% (inactive); in assay [7] it was -12.7% (inactive); in assay [8], -7.16% (inactive). Also, the inhibition of aggregation in assay [2] is 17.1% (inactive). In addition, the nuclei count in assay [2] came to 94.9%; in assay [3], 81.9%. In addition, in assay [4], the fluorescence slope was -0.362 (inactive). In addition, in assay [5], the NADPH fluorescence slope is -4.9e-05 (inactive). For the same compound, in assay [6], the slope was 0.00575 (inactive).
Take `O=C(NCCc1ccccc1)C1CCCN(S(=O)(=O)c2cccs2)C1` (centres undefined): the cell count in assay [1] amounted to 901. Also, the inhibition in assay [1] was 6.9% (inactive); in assay [3], -27.2% (inactive); in assay [7], 10.2% (inactive); in assay [8], 23.9% (inactive). Further, the inhibition of aggregation in assay [2] was -17.3% (inactive). For the same compound, the values for the nuclei count in assay [2] and in assay [3] were 111% and 115%, respectively. Further, the fluorescence slope in assay [4] was -0.571 (inactive). Also, the NADPH fluorescence slope in assay [5] was -2.3e-05 (inactive). Further, in assay [6], the slope was 0.00585 (inactive).
On to `Cc1ccc(C)c(N2CCN(CCCNC(=O)Cn3cc4c(n3)CCC(C)C4)CC2)c1` (centres undefined), for which the cell count in assay [1] turned out to be 554. Besides, the inhibition in assay [1] was 9.9% (inactive); in assay [3], 29.9% (inactive); in assay [7], 13.6% (inactive); in assay [8] it was 41% (inactive). Besides, in assay [2], the inhibition of aggregation is -8.9% (inactive). Besides, the nuclei count amounted to 90.9% in assay [2] and 106% in assay [3]. Moreover, in assay [4], the fluorescence slope is -0.574 (inactive). For the same compound, the NADPH fluorescence slope in assay [5] is -2.4e-05 (inactive). In assay [6], the slope is 0.00559 (inactive).
Consider `Cc1ccc(Cn2c(=O)c3ccccc3n3c(CCC(=O)O)nnc23)cc1`, for which, in assay [1], the cell count is 681. The inhibition was -13.4% (inactive) in assay [1], -55.9% (inactive) in assay [3], 0.88% (inactive) in assay [7] and 12.6% (inactive) in assay [8]. Moreover, in assay [2], the inhibition of aggregation is -2.1% (inactive). Further, the nuclei count in assay [2] came out at 90%; in assay [3] it was 116%. In assay [4], the fluorescence slope is -0.554 (inactive). Besides, in assay [5], the NADPH fluorescence slope is 1.7e-05 (inactive). The slope in assay [6] is 0.00669 (inactive).
For the compound `O=C(C1CCC(CNS(=O)(=O)c2cccc3cccnc23)CC1)N1CCCC1` (centres undefined), the cell count in assay [1] is 711. The inhibition is 5.5% (inactive) in assay [1], -43.8% (inactive) in assay [3], -0.546% (inactive) in assay [7] and 14.6% (inactive) in assay [8]. Also, the inhibition of aggregation in assay [2] is -15.3% (inactive). In addition, the nuclei count is 67.8% in assay [2] and 112% in assay [3]. Further, the fluorescence slope in assay [4] is -0.549 (inactive). The NADPH fluorescence slope in assay [5] was -1.6e-05 (inactive). The slope in assay [6] is 0.00608 (inactive).
